Compound activity from PubChem BioAssay.
ELG1 DNA repair – blocks ELG1-dependent DNA repair in HEK293T cells; Potency, µM (doses to about 46.1 µM), for the others: top-dose activity change, negative = inhibition, usual class: inhibitors; AID 504467; HEK293T ELG1-luciferase reporter, luminescence, 16 h; DNA damage induced by 5-fluorouridine; 2.3% of 330,000 active; also: potency is read from the fitted curve at half-maximal effect; nearly all actives have a fitted effect of over 55% in size
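Quantitative HTS, concentration-response format. 2,000 cells/well co-treated with 5-fluorouridine and compound, 16 hr in 5% CO2 at 37 °C; ONE-Glo luminescence read after 30 min.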
VP16 counter – inhibits Gal4-VP16 luciferase reporter, ROR gamma counter-screen; Drosophila S2 Gal4-VP16 UAS-luciferase, luminescence, 20 h; Potency, µM (doses to about 53.6 µM), for the others: top-dose activity, negative = inhibition, actives largely listed as inhibitors; 3.5% of 310,000 active; AID 2546;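 also: Gal4-VP16 expression switched on by copper sulfate through the metallothionein promoter; potency is read from the fitted curve at half-maximal effect; nearly all actives have a fitted effect of over 50% in size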
RORgamma inh – blocks mouse ROR gamma transcriptional activity. 5.4% of 310,000 active. P51450. Drosophila S2 Gal4-RORgamma UAS-luciferase reporter, 20 h. Potency, µM (top dose mostly 53.6 µM), for inactives: at the highest dose activity change, negative = inhibition, usual class: inhibitors. AID 2551; also: potency is read from the fitted curve at half-maximal effect; nearly all actives have a fitted effect of over 60% in size
Target sequence (P51450 whole entry, looked up, the tested form may be a part): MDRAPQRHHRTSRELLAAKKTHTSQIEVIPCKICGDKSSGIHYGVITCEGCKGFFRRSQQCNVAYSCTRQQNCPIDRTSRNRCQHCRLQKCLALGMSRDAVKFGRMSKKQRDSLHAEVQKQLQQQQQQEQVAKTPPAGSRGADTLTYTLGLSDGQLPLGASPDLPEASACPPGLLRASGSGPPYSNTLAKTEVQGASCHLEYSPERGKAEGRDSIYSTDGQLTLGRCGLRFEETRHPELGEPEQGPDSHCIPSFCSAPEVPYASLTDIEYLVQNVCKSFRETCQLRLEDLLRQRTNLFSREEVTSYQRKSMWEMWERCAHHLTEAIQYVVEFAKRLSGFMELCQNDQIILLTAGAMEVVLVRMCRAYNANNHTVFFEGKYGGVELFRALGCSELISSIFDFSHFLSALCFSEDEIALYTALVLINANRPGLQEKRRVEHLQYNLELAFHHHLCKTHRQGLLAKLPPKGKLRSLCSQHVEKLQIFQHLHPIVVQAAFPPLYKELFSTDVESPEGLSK
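ROR gamma transcriptional activity was tracked as Gal4-UAS luciferase output in stably transfected Drosophila Schneider cells, with compound added 1 hr before 700 uM copper sulfate induction and a 20 hr ambient-temperature incubation.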
TSHR antag – antagonists of human thyroid stimulating hormone receptor; AID 504810; TSHR-expressing cells, TSH-stimulated cAMP HTRF, 2 h; hits give low values; 0.2% of 330,000 active; activity change, negative = inhibition, % at 11.5 µM;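 active = activity change below a set negative limit, meaning inhibition stronger than a set level, cut at about -70% in these data; inconclusive = activity change between two set negative limits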
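TSHR-expressing cells were treated with compounds, then stimulated with TSH at EC80 (4nM final) for 2 hours at 37 deg C. Cellular cAMP was measured by HTRF competition between lysate cAMP and cAMP-d2 for a cryptate-labelled anti-cAMP antibody.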
FBPA coupling cs – counter-screen for Giardia aldolase inhibitors: coupling enzyme system; coupling enzyme system counterscreen, AmpLite Red fluorescence; activity change, negative = inhibition, % at 58.2 µM, hits read low; 0.67% of 290,000 active; AID 2472; in the data active = activity change below about -30%
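Counterscreen lacking aldolase: glyceraldehyde-3-phosphate coupling-enzyme reagent preincubated 10 min at RT with compound (at 57.5 uM final), then substrate/coupling system with AmpLite Red added; fluorescence read at 525/598 nm after 20 min RT.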
The depositor's hits bear a star; u = inconclusive; x = no result shown; [ ] = another dose, or the depositor's remark. Compounds with a hit are over-represented: about 8% of the library has one in this group of screens. Unless noted, calls follow the shape of the dose curve; as a rule, active = well fitted curve in the direction sought with a large enough effect; inconclusive = small, poorly fitted or top-dose-only effect, or another doubt; inactive = no such curve, though single readings can be large; an effect the other way counts as inactive or inconclusive. % is scaled to controls: 0 for no effect and ±100 for the full control effect.

SMILES	ELG1 DNA repair	VP16 counter	RORgamma inh	TSHR antag	FBPA coupling cs
CCOC(=O)CSc1cccc2cccnc12	u	10µM*	u	4.0	0.1
CC(C)(C)C(=O)/C(=C/c1ccc(Cl)cc1)n1cncn1	u	-20.3%	u	7.0	-0.7
Cn1cc(C[C@H](C(=O)O)N2C(=O)c3ccc(C(=O)O)cc3C2=O)c2ccccc21	x	1.8%	-3.1%	-15.2	-1.2
O=C1CS/C(=N/N=C/c2cccs2)N1	u	u	0.562µM*	15.4	1.4
Cn1cccc1/C=N/NC(=O)c1sc2ccccc2c1Cl	u	3.16µM*	0.447µM*	-8.0	-1.4
CCCCOCCCNC(=S)Nc1ccc(S(=O)(=O)N2CCOCC2)cc1	u	-23.0%	24.0%	-9.3	4.6
O=C(Cn1c(=O)[nH]c2ccccc2c1=O)N1CCN(Cc2ccc3c(c2)OCO3)CC1	23.1µM*	-16.7%	34.1%	-1.9	-0.8
CN(CC(=O)Nc1cc(Cl)cc(Cl)c1)Cc1cccs1	-1.4%	-21.7%	16.7%	-1.9	-4.9
Cc1cccc(NC(=S)N/N=C2\CC(C)(C)Oc3ccc(O)cc32)c1	u	3.16µM*	4.47µM*	-1.7	1.4
Cc1nc2[nH]c(=S)[nH]c2cc1Br	-0.2%	-2.9%	11.2µM*	1.6	1.4
CC(C)(C)C(=O)/C(=C\c1ccc([N+](=O)[O-])cc1)n1cncn1	11.6µM*	4.47µM*	2.24µM*	-40.9	-2.0
CCOC(=O)c1cc2n(c1/N=C/N(C)C)-c1ccccc1C2=O	u	1.6%	0.0%	-14.9	-35.4*
CCOc1cnn(-c2ccccc2)c(=O)c1Cl	u	-5.3%	17.4%	-3.5	0.2
ClC1(Cl)CC1Cn1c(C2CC2)nc2ccccc21 (stereo not given)	u	7.4%	14.3%	-14.3	-4.4
O=C(Nc1nc2ccccc2n1CCN1CCOCC1)c1cccc([N+](=O)[O-])c1	x	x	x	-7.3	x
O=c1c2c(-c3cccs3)csc2[nH]c(=S)n1-c1ccccc1	-0.8%	3.55µM*	2.24µM*	7.5	4.8
O=C(C1=C[C@@H](c2ccccc2)C[C@@H](OCc2ccc(CO)cc2)O1)N1CCN(Cc2ccc3c(c2)OCO3)CC1	14.6µM*	-20.1%	-0.1%	-7.1	-1.1
CN(C)NC(=S)NC(=O)C12CC3CC(CC(C3)C1)C2	13.8%	2.82µM*	1µM*	8.7	-2.2
CCn1c(COc2ccc(C)cc2)nc2ccccc21	u	u	8.91µM*	-16.3	1.0
Cc1ccccc1C(=O)NNC(=S)NC(=O)c1ccccc1	22.1%	2.82µM*	0.794µM*	6.5	3.7
CCOc1ccccc1CNS(=O)(=O)c1cnc[nH]1	9.8%	-1.4%	-17.9%	12.3	1.4
C=CCOc1ccccc1CNc1ccc2c(c1)OCCO2	u	u	4.47µM*	2.7	-37.1*
COc1ccc(C(=O)NC(=S)Nc2cccnc2)cc1Cl	23.0%	-7.8%	10µM*	-19.1	0.5
CCOc1ccc(NC(=O)CN(C)C(=O)CCNC(=O)c2ccco2)cc1OCC	7.4%	x	x	3.0	x
Fc1ccccc1NC(=S)NC1CCCC1	-11.0%	u	11.2µM*	8.1	3.2
SMILES	ELG1 DNA repair	VP16 counter	RORgamma inh	TSHR antag	FBPA coupling cs
C=CCn1c(COc2ccccc2)nc2ccccc21	u	u	u	-2.7	-0.1
COc1ccc(CNC(=S)Nc2ccccc2C)cc1	-0.4%	10µM*	17.8µM*	9.4	-0.6
CCOC(=O)c1c(C)[nH]c(C)c1C=O	u	1.8%	-1.4%	2.9	2.1
O=C(OCc1nc(-c2ccccc2Cl)no1)c1ccco1	18.6%	x	x	-5.0	x
O=C(Nc1nccs1)c1ccc2ccccc2c1	u	6.31µM*	7.94µM*	-14.1	-5.8
COC(=O)c1ccccc1NC(=S)NC(=O)C1CC1	15.9%	-20.0%	12.6µM*	-8.6	0.0
C[C@@H]1O[C@H](O[C@@H]2[C@@H](Oc3cc(O)c4c(c3)O[C@H](c3ccc(O)cc3)CC4=O)O[C@@H](CO)[C@@H](O)[C@H]2O)[C@@H](O)[C@H](O)[C@@H]1O	x	4.6%[17 µM]	-15.6%[16.9 µM]	x	2.5
COc1ccccc1N1CCN(CCC(=O)Nc2cccc(Cl)c2)CC1	-26.6%	2.4%	12.9%	-3.6	0.6
COc1ccccc1NC(=S)NC(=O)c1c(-c2ccccc2Cl)noc1C	-16.5%	15.8µM*	2.51µM*	-6.9	-5.3
C=CCNc1nc(C(=O)OCC(=O)c2ccc(Cl)cc2)cs1	28.7%	x	x	18.9	x
O=C(O)c1ccc(CNC(=O)C2CCCN2C(=O)OCc2ccccc2)cc1 (stereo not given)	13.7%	1.7%	0.9%	10.5	7.0
COc1ccccc1C(=O)NC(=O)COC(=O)C1CC1C (stereo not given)	20.9%	x	x	3.7	x
COc1ccccc1-c1nc(N2CCOCC2)c2ccccc2n1	x	-8.2%	5.7%	x	2.6
Cc1cc2c(nc1C)CCCN2CC(O)CN1CCCc2nc(C)c(C)cc21	x	-1.5%[10 µM]	16.1%[10 µM]	x	-2.0
CCOC(=O)N1CCN(S(=O)(=O)Cc2ccccc2)CC1	-2.1%	-0.3%	8.4%	7.7	3.8
CC1(C)S[C@@H]2[C@H](NC(=O)COc3ccccc3)C(=O)N2[C@H]1C(=O)O (tested in a mixture with another compound)	x	3.6%[17 µM]	3.3%[16.9 µM]	x	0.2
Cc1cccc(NC(=S)NNC(=O)c2ccccc2OC(F)F)c1	-8.8%	u	u	3.8	1.0
COc1ccccc1/C=C/c1ccc2cccc(O)c2n1	u	u	3.98µM*	-9.1	-10.7
COC(=O)c1sc(C(=O)OC)c(C(=O)OC)c1C(=O)OC	-7.6%	-8.4%	-4.5%	3.1	5.1
COc1ccccc1C(=O)NC(=O)COC(=O)CCS(=O)(=O)c1ccc(C)cc1	3.3%	x	x	-0.9	x
Cc1cc(C)c(C)c(S(=O)(=O)NCc2ccncc2)c1C	2.91µM*	u	u	-2.2	-4.7
Cc1c(Cl)cccc1NC(CC(=O)c1ccccc1)C(=O)O (stereo not given)	u	6.31µM*	7.94µM*	-2.3	1.2
Cc1csc(NC(=O)c2cc3c(s2)CCCCC3)n1	u	3.98µM*	2.82µM*	-30.4	-13.2
CCN1C(=O)[C@H]2[C@H]3[C@H](O)[C@H](O)C/C(=N/OC[C@@H](O)COCc4ccco4)[C@H]3CC[C@@H]2C1=O	x	0.8%[10 µM]	2.0%[10 µM]	x	0.3
